Assay results taken from PubChem BioAssay.
The source made the active and inactive calls. Unless noted, how the calls were made is not given here.

Test system: not listed separately
Experiment: human hepatoma cell viability loss – ATP luminescence, cytotoxicity control for P. falciparum antimalarial project, primary screen (AID 2303;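 active means inhibition above 50%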;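 further: 0% = DMSO wells and 100% = digitonin-killed cells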)
Details: HepG2 viability, 24-48 h, at 10 µM, hits give high values

Compound	inhibition
CC(C)CCNC(=O)C1Cc2c([nH]c3ccc(Br)cc23)C2(CCN(Cc3ccccc3)CC2)N1 (stereo not drawn)	100% (active)
CN1CCN(c2ccnc3cc4ccccc4cc23)CC1	11% (inactive)
Cc1noc(C)c1-c1cccc(CNCc2cccc(-c3ccc(-c4nc5ccccc5[nH]4)s3)c2)c1	24% (inactive)

Biological target: L-lactate dehydrogenase (Plasmodium falciparum (isolate CDC / Honduras)) (UniProt Q27743)
Sequence (Q27743 whole entry, looked up): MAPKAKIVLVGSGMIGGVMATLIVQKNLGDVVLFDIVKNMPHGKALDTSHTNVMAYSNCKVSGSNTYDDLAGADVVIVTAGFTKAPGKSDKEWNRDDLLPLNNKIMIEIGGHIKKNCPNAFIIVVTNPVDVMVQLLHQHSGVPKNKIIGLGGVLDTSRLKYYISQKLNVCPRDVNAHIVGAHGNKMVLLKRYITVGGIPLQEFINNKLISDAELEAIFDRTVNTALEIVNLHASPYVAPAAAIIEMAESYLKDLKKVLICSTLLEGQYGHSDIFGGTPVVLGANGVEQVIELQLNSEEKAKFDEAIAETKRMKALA
Experiment: PfLDH activity inhibition – cell lysate, 3D7 strain, counter-screen for P. falciparum growth inhibition project (AID 2304);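 further: 0% = vehicle and 100% = reference inhibitor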
Details: P. falciparum 3D7 crude extract, LDH APAD/NBT absorbance; at 2 µM; hits give high values

Compound	inhibition
CC(=O)C=C1CC(=O)N(C[C@@H](O)[C@H]2O[C@@H]3OC(C)(C)O[C@@H]3[C@H]2O)c2ccccc2N1	3% (inactive)
O=C(Nc1cccc(-c2ccc(-c3nc4ccc(C(F)(F)F)cc4[nH]3)cc2)c1)c1ccoc1	-4% (inactive)
Cc1cc(C2CCN(CCCCNC(=O)c3ccc(-c4ccc(C#N)cc4)cc3)CC2)c(C)cc1O	3% (inactive)
CNC(=O)CSc1nnc(-c2ccc(C)cc2)c(-c2ccc(C)cc2)n1	-3% (inactive)
CCN(CC)CCN(CCN(CC)CC)c1ccc(-c2nc3cc(Cl)c(Cl)cc3[nH]2)cc1	2% (inactive)
CN(C)CCOc1ccc(/C(=C(/CCCn2ccnc2)c2ccccc2)c2ccc(O)cc2)cc1	3% (inactive)
CC(C)c1ccc(Nc2nc(NCCc3cnc[nH]3)nc(NCc3ccccc3)n2)cc1	-2% (inactive)
Cc1ccc(Oc2ccc(NC(=O)CNc3ccccc3N3CCCC3=O)cc2)cc1	-5% (inactive)
CC1(C)N=C(N)N=C(N)N1OCCc1ccccc1	2% (inactive)
OC(COCc1ccc(-c2ccccc2)cc1)CN1CCCCC1 (stereo not drawn)	-1% (inactive)
COc1ccc(-c2csc(NC(=O)CCC(=O)O)n2)cc1OC	5% (inactive)
CCCC(=O)Nc1ccc(OCCCN(Cc2ccccc2F)c2ccc(C#N)c(C(F)(F)F)c2)cc1	1% (inactive)
Cc1cccc2[nH]c(-c3ccc(-c4ccc(CNCc5ccc(CN)cc5)cc4)cc3)nc12	-4% (inactive)
NC(N)=NC(=O)Nc1ccc(Cl)c(Cl)c1	1% (inactive)
COCCNCc1cccc(-c2ccccc2CN(C(=O)c2ccc3c(c2)OCO3)c2ccc(OC)cc2)c1	2% (inactive)
FC(F)(F)c1cccnc1N1CCC(Nc2nc3ccc(Cl)cc3[nH]2)CC1	-2% (inactive)
c1ccc2c(Nc3ccc(Cc4ccc(Nc5c6ccccc6nc6ccccc56)cc4)cc3)c3ccccc3nc2c1	7% (inactive)
COc1cc(F)c2nccc([C@@H](O)CN3CC[C@H](NCc4ccc5c(n4)NC(=O)CS5)[C@H](F)C3)c2c1	5% (inactive)
COc1ccc(-c2nc(-c3ccc([N+](=O)[O-])cc3)no2)cc1OC	-1% (inactive)
N#Cc1ccc(-c2ccc(C(=O)NCCCCN3CCC(c4ccc5c(c4OCC(N)=O)CCCC5)CC3)cc2)cc1	-3% (inactive)

Compound	inhibition
CC1CN(CC(O)Cn2c3ccc(Br)cc3c3cc(Br)ccc32)CC(C)O1 (stereo not drawn)	3% (inactive)
N#Cc1cccc(C(=O)Nc2cccc(-c3cccc(CN4CCNCC4)c3)c2)c1	-3% (inactive)
COCCNCc1cccc(C#Cc2cc3ncnc(Nc4ccc(OCc5cccc(F)c5)c(Cl)c4)c3s2)n1	-4% (inactive)
Cc1cccc(-c2ccc3c(c2)CC(NCc2cccc(-n4ccnc4)c2)C3)c1 (stereo not drawn)	0% (inactive)
Nc1nc(N)c2c(ccc3c2ccn3Cc2ccccc2)n1	-8% (inactive)
COc1ccc(-c2cccc(NC(=O)c3cccc(Cl)c3)c2)cc1CN1CCC(O)CC1	5% (inactive)
Cc1cccc2[nH]c(-c3ccc(-c4cccc(CNCc5ccccc5)c4)cc3)nc12	-1% (inactive)
FC(F)(F)c1ccc2nc(-c3ccc(-c4cccc(CN5CCC(CCN6CCCCC6)CC5)c4)cc3)[nH]c2c1	-5% (inactive)
CN1CCC(C(=O)Nc2ccc(-c3ccc(-c4nc5ccccc5[nH]4)s3)cc2)CC1	3% (inactive)
COc1ccc(Nc2nccc(NCC(O)c3ccc(C(F)(F)F)cc3)n2)cc1 (stereo not drawn)	-1% (inactive)
CC(C)Cc1cn(-c2nc(-c3nc4ccccc4[nH]3)cs2)c2ccncc12	-2% (inactive)
CC1=C(C(=O)Nc2cc3cn[nH]c3cc2F)C(c2cccc(O)c2F)CC(=O)N1 (stereo not drawn)	-2% (inactive)
O=C(Nc1ccccc1)c1ccc(N2CCC(COc3cccc(C(F)(F)F)c3)CC2)nc1	-3% (inactive)
CN(C)c1nc2cc(-n3cnc4cc(-c5ccc(Cl)cc5)sc4c3=O)ccc2n1CCCN1CCCC1	2% (inactive)
O=C(NCC1CCC(C(=O)O)CC1)c1ccc(/C=C/C(=O)N2CCc3ccccc3C2c2ccc3c(c2)OCO3)cc1 (stereo not drawn)	2% (inactive)
COc1ccc(CN(C)CCCOc2ccc(NC(=O)C=Cc3ccc(C(C)(C)C)cc3)cc2)cc1OC	2% (inactive)
CC(C)CCCC(C)NC[C@@H](O)[C@H](Cc1ccccc1)NC(=O)c1cc(N2CCCC2=O)cc(N(c2ccccc2)S(C)(=O)=O)c1 (stereo partly drawn)	-5% (inactive)
CC(C)CCNC(=O)C1Cc2c([nH]c3ccc(Br)cc23)C2(CCN(Cc3ccccc3)CC2)N1 (stereo not drawn)	-3% (inactive)
CN1CCN(c2ccnc3cc4ccccc4cc23)CC1	-9% (inactive)
Cc1noc(C)c1-c1cccc(CNCc2cccc(-c3ccc(-c4nc5ccccc5[nH]4)s3)c2)c1	-1% (inactive)
